PubChem BioAssay AID1159580 (chemical genetic matrix, 2015)
Out of some 5,500 compounds screened, about 2,000 (36%) were called active. About 18% were inconclusive and are not listed. Cut-off read from the data, not from the text of the source: active = normalized growth mostly below about 0.91 (no sharp cut-off); inconclusive = no clear call, values can overlap the other calls; inactive = mostly above about 0.92. The list shows a part of the results.

Experiment: chemical genetic growth profiling, strain panel (AID 1159580);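 note: tested at 20 µM; growth read once vehicle control cultures reached saturation at 30 °C; 1 = growth at the plate median or of vehicle wells; lower values mean less growth of the strain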
Conditions: growth OD

Measured: normalized growth

NC(N)=NOCC[C@H](N)C(=O)O
inactive: S. cerevisiae deletion strains, locus YJR043C, strain POL32, stronger effect = lower value 1 | S. cerevisiae deletion strains, locus YJR075W, strain HOC1, stronger effect = lower value 0.983 | S. cerevisiae deletion strains, locus YKL009W, strain mrt4, stronger effect = lower value 0.971 | S. cerevisiae deletion strains, locus YKL068W, stronger effect = lower value 0.978 | S. cerevisiae deletion strains, locus YKL085W, strain MDH1 (second series), stronger effect = lower value 0.969 | S. cerevisiae deletion strains, locus YKL085W, strain MDH1, stronger effect = lower value 0.969 | S. cerevisiae deletion strains, locus YKL160W, strain elf1, stronger effect = lower value 1.01 | S. cerevisiae deletion strains, locus YKL190W, strain CNB1, stronger effect = lower value 0.995 | S. cerevisiae deletion strains, locus YKR001C, strain vps1, stronger effect = lower value 1 | S. cerevisiae deletion strains, locus YKR026C, strain gcn3, stronger effect = lower value 1.01 | S. cerevisiae deletion strains, locus YKR091W, strain srl3, stronger effect = lower value 1.01 | S. cerevisiae deletion strains, locus YLL001W, strain dnm1, stronger effect = lower value 1.01 | S. cerevisiae deletion strains, locus YLL026W, stronger effect = lower value 1.01 | S. cerevisiae deletion strains, locus YLL041C, strain sdh2, stronger effect = lower value 1.01 | S. cerevisiae deletion strains, locus YLR027C, strain aat2, stronger effect = lower value 1.01 | S. cerevisiae deletion strains, locus YLR039C, strain RIC1, stronger effect = lower value 0.933 | S. cerevisiae deletion strains, locus YLR058C, strain SHM2, stronger effect = lower value 0.984 | S. cerevisiae deletion strains, locus YLR102C, strain apc9, stronger effect = lower value 0.988 | S. cerevisiae deletion strains, locus YLR221C, strain rsa3, stronger effect = lower value 1.02 | S. cerevisiae deletion strains, locus YLR258W, strain gsy2, stronger effect = lower value 1.01 | S. cerevisiae deletion strains, locus YLR262C, strain YPT6 (second series), stronger effect = lower value 1.02 | S. cerevisiae deletion strains, locus YLR262C, strain YPT6, stronger effect = lower value 0.954 | S. cerevisiae deletion strains, locus YLR268W, strain sec22, stronger effect = lower value 1.03 | S. cerevisiae deletion strains, locus YLR320W, strain mms22, stronger effect = lower value 1.02 | S. cerevisiae deletion strains, locus YLR330W, strain CHS5, stronger effect = lower value 0.977 | S. cerevisiae deletion strains, locus YLR342W, strain FKS1 (second series), stronger effect = lower value 1.01 | S. cerevisiae deletion strains, locus YLR342W, strain FKS1, stronger effect = lower value 0.992 | S. cerevisiae deletion strains, locus YLR357W, strain rsc2, stronger effect = lower value 1.03 | S. cerevisiae deletion strains, locus YLR370C, strain arc18, stronger effect = lower value 1.02 | S. cerevisiae deletion strains, locus YLR371W, strain rom2, stronger effect = lower value 0.964 | S. cerevisiae deletion strains, locus YLR384C, strain iki3, stronger effect = lower value 1.01 | S. cerevisiae deletion strains, locus YLR418C, strain cdc73, stronger effect = lower value 1.02 | S. cerevisiae deletion strains, locus YML016C, strain PPZ1, stronger effect = lower value 0.992 | S. cerevisiae deletion strains, locus YML032C, strain rad52, stronger effect = lower value 0.976 | S. cerevisiae deletion strains, locus YML120C, strain ndi1, stronger effect = lower value 1.02 | S. cerevisiae deletion strains, locus YML124C, strain tub3, stronger effect = lower value 0.996 | S. cerevisiae deletion strains, locus YMR058W, strain fet3, stronger effect = lower value 1 | S. cerevisiae deletion strains, locus YMR078C, strain ctf18, stronger effect = lower value 0.998 | S. cerevisiae deletion strains, locus YMR125W, strain sto1, stronger effect = lower value 1 | S. cerevisiae deletion strains, locus YMR129W, stronger effect = lower value 1.02 | S. cerevisiae deletion strains, locus YMR205C, strain PFK2, stronger effect = lower value 1.01 | S. cerevisiae deletion strains, locus YMR223W, strain ubp8, stronger effect = lower value 0.976 | S. cerevisiae deletion strains, locus YMR231W, strain pep5, stronger effect = lower value 1.02 | S. cerevisiae deletion strains, locus YMR263W, strain SAP30, stronger effect = lower value 1.01 | S. cerevisiae deletion strains, locus YMR307W, strain GAS1, stronger effect = lower value 1.06 | S. cerevisiae deletion strains, locus YNL067W, strain RPL9B, stronger effect = lower value 1.02 | S. cerevisiae deletion strains, locus YNL071W, strain lat1, stronger effect = lower value 1.01 | S. cerevisiae deletion strains, locus YNL128W, strain TEP1, stronger effect = lower value 0.992 | S. cerevisiae deletion strains, locus YNL153C, strain GIM3, stronger effect = lower value 1.03 | S. cerevisiae deletion strains, locus YNL209W, strain ssb2, stronger effect = lower value 1 | S. cerevisiae deletion strains, locus YNL233W, strain BNI4, stronger effect = lower value 1.03 | S. cerevisiae deletion strains, locus YNL248C, strain rpa49, stronger effect = lower value 1.02 | S. cerevisiae deletion strains, locus YNL250W, strain rad50, stronger effect = lower value 0.961 | S. cerevisiae deletion strains, locus YNL271C, strain bni1, stronger effect = lower value 0.973 | S. cerevisiae deletion strains, locus YNL298W, strain CLA4, stronger effect = lower value 0.989 | S. cerevisiae deletion strains, locus YNL307C, strain MCK1, stronger effect = lower value 1 | S. cerevisiae deletion strains, locus YNL322C, strain KRE1 (second series), stronger effect = lower value 1.01 | S. cerevisiae deletion strains, locus YNL322C, strain KRE1, stronger effect = lower value 0.984 | S. cerevisiae deletion strains, locus YNR049C, strain mso1, stronger effect = lower value 1.01 | S. cerevisiae deletion strains, locus YNR052C, strain pop2, stronger effect = lower value 0.974 | S. cerevisiae deletion strains, locus YOL006C, strain TOP1, stronger effect = lower value 1.07 | S. cerevisiae deletion strains, locus YOL012C, strain htz1 1.13 | S. cerevisiae deletion strains, locus YOL147C, strain pex11, stronger effect = lower value 0.986 | S. cerevisiae deletion strains, locus YOR001W, strain rrp6, stronger effect = lower value 1.03 | S. cerevisiae deletion strains, locus YOR061W, strain CKA2, stronger effect = lower value 0.991 | S. cerevisiae deletion strains, locus YOR069W, strain VPS5, stronger effect = lower value 0.994 | S. cerevisiae deletion strains, locus YOR070C, strain gyp1, stronger effect = lower value 1.02 | S. cerevisiae deletion strains, locus YOR080W, strain dia2, stronger effect = lower value 1.02 | S. cerevisiae deletion strains, locus YOR083W, strain WHI5, stronger effect = lower value 1 | S. cerevisiae deletion strains, locus YOR106W, strain vam3, stronger effect = lower value 1.01 | S. cerevisiae deletion strains, locus YOR136W, strain idh2, stronger effect = lower value 0.988 | S. cerevisiae deletion strains, locus YOR144C, strain elg1, stronger effect = lower value 0.989 | S. cerevisiae deletion strains, locus YOR184W, strain ser1, stronger effect = lower value 0.971 | S. cerevisiae deletion strains, locus YOR265W, strain rbl2, stronger effect = lower value 1.01 | S. cerevisiae deletion strains, locus YOR270C, strain vph1, stronger effect = lower value 1.04 | S. cerevisiae deletion strains, locus YOR290C, strain snf2, stronger effect = lower value 1.02 | S. cerevisiae deletion strains, locus YOR316C, strain cot1, stronger effect = lower value 0.992 | S. cerevisiae deletion strains, locus YPL051W, strain arl3, stronger effect = lower value 1.01 | S. cerevisiae deletion strains, locus YPL055C, strain LGE1, stronger effect = lower value 1.02 | S. cerevisiae deletion strains, locus YPL078C, strain atp4, stronger effect = lower value 1.02 | S. cerevisiae deletion strains, locus YPL106C, strain sse1, stronger effect = lower value 1.03 | S. cerevisiae deletion strains, locus YPL240C, strain hsp82, stronger effect = lower value 1 | S. cerevisiae deletion strains, locus YPL241C, strain CIN2, stronger effect = lower value 0.993 | S. cerevisiae deletion strains, locus YPR119W, strain clb2, stronger effect = lower value 0.996 | S. cerevisiae deletion strains, locus YPR141C, strain kar3, stronger effect = lower value 0.988 | S. cerevisiae deletion strains, locus YPR163C, strain tif3, stronger effect = lower value 0.983 | S. cerevisiae deletion strains, locus YPR167C, strain met16, stronger effect = lower value 0.985 | S. cerevisiae deletion strains, strain wtn01, stronger effect = lower value 0.999 | S. cerevisiae strains, strain wild type, stronger effect = lower value 0.992
